Measurements as given in PubChem BioAssay AID1159580 (chemical genetic matrix, 2015).
About 2,000 (36%) of roughly 5,500 compounds were called active. About 18% were inconclusive and are not listed. Cut-off read from the data, not from the text of the source: active = normalized growth mostly below about 0.91 (no sharp cut-off); inconclusive = no clear call, values can overlap the other calls; inactive = mostly above about 0.92. This is one part of the list.

Assay: chemical genetic growth profiling, strain panel (AID 1159580);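 note: tested at 20 µM; growth read once vehicle control cultures reached saturation at 30 °C; 1 = growth at the plate median or of vehicle wells; lower values mean less growth of the strain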
Conditions: growth OD

Measured: normalized growth

O=C(O)c1cc2cc(Cl)ccc2[nH]1
inactive: S. cerevisiae deletion strains, locus YJR075W, strain HOC1, active compounds read low 1.05 | S. cerevisiae deletion strains, locus YKL009W, strain mrt4, active compounds read low 1.01 | S. cerevisiae deletion strains, locus YKL068W, active compounds read low 0.98 | S. cerevisiae deletion strains, locus YKL085W, strain MDH1 (second series), active compounds read low 1.02 | S. cerevisiae deletion strains, locus YKL085W, strain MDH1, active compounds read low 1.02 | S. cerevisiae deletion strains, locus YKL160W, strain elf1, active compounds read low 1 | S. cerevisiae deletion strains, locus YKL190W, strain CNB1, active compounds read low 1.01 | S. cerevisiae deletion strains, locus YKR001C, strain vps1, active compounds read low 0.984 | S. cerevisiae deletion strains, locus YKR026C, strain gcn3, active compounds read low 0.963 | S. cerevisiae deletion strains, locus YKR091W, strain srl3, active compounds read low 0.994 | S. cerevisiae deletion strains, locus YLL001W, strain dnm1, active compounds read low 0.966 | S. cerevisiae deletion strains, locus YLL026W, active compounds read low 0.98 | S. cerevisiae deletion strains, locus YLL041C, strain sdh2, active compounds read low 0.988 | S. cerevisiae deletion strains, locus YLR027C, strain aat2, active compounds read low 0.992 | S. cerevisiae deletion strains, locus YLR039C, strain RIC1, active compounds read low 1.04 | S. cerevisiae deletion strains, locus YLR058C, strain SHM2, active compounds read low 1.01 | S. cerevisiae deletion strains, locus YLR102C, strain apc9, active compounds read low 0.98 | S. cerevisiae deletion strains, locus YLR113W, strain HOG1, active compounds read low 0.944 | S. cerevisiae deletion strains, locus YLR221C, strain rsa3, active compounds read low 0.991 | S. cerevisiae deletion strains, locus YLR258W, strain gsy2, active compounds read low 0.989 | S. cerevisiae deletion strains, locus YLR262C, strain YPT6 (second series), active compounds read low 0.994 | S. cerevisiae deletion strains, locus YLR262C, strain YPT6, active compounds read low 1.06 | S. cerevisiae deletion strains, locus YLR268W, strain sec22, active compounds read low 1 | S. cerevisiae deletion strains, locus YLR320W, strain mms22, active compounds read low 0.987 | S. cerevisiae deletion strains, locus YLR330W, strain CHS5, active compounds read low 1 | S. cerevisiae deletion strains, locus YLR342W, strain FKS1 (second series), active compounds read low 1.01 | S. cerevisiae deletion strains, locus YLR342W, strain FKS1, active compounds read low 0.991 | S. cerevisiae deletion strains, locus YLR357W, strain rsc2, active compounds read low 0.953 | S. cerevisiae deletion strains, locus YLR370C, strain arc18, active compounds read low 0.981 | S. cerevisiae deletion strains, locus YLR371W, strain rom2, active compounds read low 0.98 | S. cerevisiae deletion strains, locus YLR384C, strain iki3, active compounds read low 0.986 | S. cerevisiae deletion strains, locus YLR418C, strain cdc73, active compounds read low 0.991 | S. cerevisiae deletion strains, locus YML016C, strain PPZ1, active compounds read low 1 | S. cerevisiae deletion strains, locus YML032C, strain rad52, active compounds read low 0.977 | S. cerevisiae deletion strains, locus YML120C, strain ndi1, active compounds read low 0.984 | S. cerevisiae deletion strains, locus YML124C, strain tub3, active compounds read low 0.987 | S. cerevisiae deletion strains, locus YMR058W, strain fet3, active compounds read low 0.985 | S. cerevisiae deletion strains, locus YMR078C, strain ctf18, active compounds read low 0.977 | S. cerevisiae deletion strains, locus YMR125W, strain sto1, active compounds read low 0.959 | S. cerevisiae deletion strains, locus YMR129W, active compounds read low 0.993 | S. cerevisiae deletion strains, locus YMR205C, strain PFK2, active compounds read low 0.956 | S. cerevisiae deletion strains, locus YMR223W, strain ubp8, active compounds read low 0.983 | S. cerevisiae deletion strains, locus YMR231W, strain pep5, active compounds read low 0.989 | S. cerevisiae deletion strains, locus YMR263W, strain SAP30, active compounds read low 1.02 | S. cerevisiae deletion strains, locus YMR307W, strain GAS1, active compounds read low 1.02 | S. cerevisiae deletion strains, locus YNL067W, strain RPL9B, active compounds read low 1.03 | S. cerevisiae deletion strains, locus YNL071W, strain lat1, active compounds read low 0.994 | S. cerevisiae deletion strains, locus YNL128W, strain TEP1, active compounds read low 1.03 | S. cerevisiae deletion strains, locus YNL153C, strain GIM3, active compounds read low 1.03 | S. cerevisiae deletion strains, locus YNL183C, strain NPR1, active compounds read low 0.866 | S. cerevisiae deletion strains, locus YNL209W, strain ssb2, active compounds read low 0.991 | S. cerevisiae deletion strains, locus YNL233W, strain BNI4, active compounds read low 1.01 | S. cerevisiae deletion strains, locus YNL248C, strain rpa49, active compounds read low 0.991 | S. cerevisiae deletion strains, locus YNL250W, strain rad50, active compounds read low 0.971 | S. cerevisiae deletion strains, locus YNL271C, strain bni1, active compounds read low 0.969 | S. cerevisiae deletion strains, locus YNL298W, strain CLA4, active compounds read low 0.978 | S. cerevisiae deletion strains, locus YNL307C, strain MCK1, active compounds read low 0.979 | S. cerevisiae deletion strains, locus YNL322C, strain KRE1 (second series), active compounds read low 0.984 | S. cerevisiae deletion strains, locus YNL322C, strain KRE1, active compounds read low 1.01 | S. cerevisiae deletion strains, locus YNR049C, strain mso1, active compounds read low 0.983 | S. cerevisiae deletion strains, locus YNR052C, strain pop2, active compounds read low 0.989 | S. cerevisiae deletion strains, locus YOL006C, strain TOP1, active compounds read low 1.05 | S. cerevisiae deletion strains, locus YOL012C, strain htz1 0.817 | S. cerevisiae deletion strains, locus YOL147C, strain pex11, active compounds read low 0.981 | S. cerevisiae deletion strains, locus YOR001W, strain rrp6, active compounds read low 1.01 | S. cerevisiae deletion strains, locus YOR061W, strain CKA2, active compounds read low 1.01 | S. cerevisiae deletion strains, locus YOR069W, strain VPS5, active compounds read low 0.996 | S. cerevisiae deletion strains, locus YOR070C, strain gyp1, active compounds read low 0.986 | S. cerevisiae deletion strains, locus YOR080W, strain dia2, active compounds read low 0.981 | S. cerevisiae deletion strains, locus YOR083W, strain WHI5, active compounds read low 1 | S. cerevisiae deletion strains, locus YOR106W, strain vam3, active compounds read low 0.999 | S. cerevisiae deletion strains, locus YOR136W, strain idh2, active compounds read low 0.992 | S. cerevisiae deletion strains, locus YOR144C, strain elg1, active compounds read low 0.989 | S. cerevisiae deletion strains, locus YOR184W, strain ser1, active compounds read low 0.967 | S. cerevisiae deletion strains, locus YOR231W, strain MKK1, active compounds read low 0.926 | S. cerevisiae deletion strains, locus YOR265W, strain rbl2, active compounds read low 0.99 | S. cerevisiae deletion strains, locus YOR270C, strain vph1, active compounds read low 0.984 | S. cerevisiae deletion strains, locus YOR290C, strain snf2, active compounds read low 0.992 | S. cerevisiae deletion strains, locus YOR316C, strain cot1, active compounds read low 0.983 | S. cerevisiae deletion strains, locus YPL051W, strain arl3, active compounds read low 0.991 | S. cerevisiae deletion strains, locus YPL055C, strain LGE1, active compounds read low 1.06 | S. cerevisiae deletion strains, locus YPL078C, strain atp4, active compounds read low 0.997 | S. cerevisiae deletion strains, locus YPL106C, strain sse1, active compounds read low 0.966 | S. cerevisiae deletion strains, locus YPL240C, strain hsp82, active compounds read low 0.998 | S. cerevisiae deletion strains, locus YPL241C, strain CIN2, active compounds read low 1.01 | S. cerevisiae deletion strains, locus YPL256C, strain CLN2, active compounds read low 0.935 | S. cerevisiae deletion strains, locus YPR119W, strain clb2, active compounds read low 0.983 | S. cerevisiae deletion strains, locus YPR141C, strain kar3, active compounds read low 0.976 | S. cerevisiae deletion strains, locus YPR163C, strain tif3, active compounds read low 0.991 | S. cerevisiae deletion strains, locus YPR167C, strain met16, active compounds read low 0.986 | S. cerevisiae deletion strains, strain wtn01, active compounds read low 0.992 | S. cerevisiae strains, strain wild type, active compounds read low 1.01
